PubChem BioAssay AID602281 (The Scripps Research Institute Molecular Screening Center, 2012)
The whole screen tested about 360,000 compounds, of which about 2,900 (0.81%) were called active.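 The calls were made as follows: active = inhibition above the mean inhibition across every tested compound plus 3 SD (cut at about 22% in these data); inactive = the rest.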 The list comes from a sample in which actives are over-represented; it also holds similar structures and randomly drawn compounds.

target: Perilipin-5 (Homo sapiens) + 1-acylglycerol-3-phosphate O-acyltransferase ABHD5 (Homo sapiens) (UniProt Q00G26+Q8WTS1); experiment: ABHD5-PLIN5 interaction inhibitors, primary screen, cell lysate, split luciferase complementation, luminescence (AID 602281);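 also: 0% = DMSO only wells and the 100% control is not disclosed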; details: Split G. princeps luciferase complementation, 4 h, at 4 µM, active compounds read high
Sequence (Q00G26 whole entry, looked up): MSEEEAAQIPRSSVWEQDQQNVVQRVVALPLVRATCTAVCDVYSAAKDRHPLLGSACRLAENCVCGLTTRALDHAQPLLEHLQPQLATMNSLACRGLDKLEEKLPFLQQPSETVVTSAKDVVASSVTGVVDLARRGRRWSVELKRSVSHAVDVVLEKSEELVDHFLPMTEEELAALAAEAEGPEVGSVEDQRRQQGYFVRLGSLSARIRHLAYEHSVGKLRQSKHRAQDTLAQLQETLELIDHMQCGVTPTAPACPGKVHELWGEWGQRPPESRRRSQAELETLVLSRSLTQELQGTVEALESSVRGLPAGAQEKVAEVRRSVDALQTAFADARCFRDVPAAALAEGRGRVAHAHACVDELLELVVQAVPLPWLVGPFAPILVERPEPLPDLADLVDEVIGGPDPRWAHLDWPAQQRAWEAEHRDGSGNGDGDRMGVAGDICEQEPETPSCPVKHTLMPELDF
Sequence (Q8WTS1 whole entry, looked up): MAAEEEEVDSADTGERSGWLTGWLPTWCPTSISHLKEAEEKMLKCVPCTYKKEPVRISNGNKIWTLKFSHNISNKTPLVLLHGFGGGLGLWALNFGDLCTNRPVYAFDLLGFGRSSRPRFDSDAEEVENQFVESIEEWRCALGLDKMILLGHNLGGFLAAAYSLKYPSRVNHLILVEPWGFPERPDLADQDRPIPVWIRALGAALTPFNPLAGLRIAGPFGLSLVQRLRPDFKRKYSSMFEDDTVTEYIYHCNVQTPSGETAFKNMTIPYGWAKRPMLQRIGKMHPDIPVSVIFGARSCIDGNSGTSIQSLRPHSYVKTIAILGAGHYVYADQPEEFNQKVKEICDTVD

inhibition, active:
Cc1ccc(NC(=O)c2cc(-c3ccc(C)o3)nc3ccccc23)nc1 29%, COc1ccc2sc(-c3ccccc3OC)c(-c3ccc(OCCN4CCCC4)cc3)c2c1 25.4%, Nc1ccc2nc3c(=O)[nH]c(=S)[nH]c3nc2c1 35%, CCCCC(=O)N/N=C(\C)CC(=O)Nc1cc(Cl)ccc1OC 22.2%, Cc1ccc2nc(-c3ccco3)c(Cc3cccc(Cl)c3)n2c1 32.1%, Cc1cc(-c2n[nH]c(=S)n2/N=C/C(Br)=C/c2ccccc2)n[nH]1 62.1%, O=C(/C=C/c1ccccc1)c1ccoc1 23%, COc1ccc2c(c1)c(=Cc1ccc(N(C)C)cc1)c1cc(-c3ccccc3)[n+](C)n12 30.2%, CCOC(=O)C(=Cc1ccccc1OC)C(=O)OCC 35.8%, CC(C)(C)C1C/C(=C/c2ccco2)C(=O)/C(=C/c2ccco2)C1 (stereo not given) 52.8%, O=C(/C=C/Sc1ncn[nH]1)c1ccc(Cl)cc1 57.9%, COc1ccc(-c2cc(C(F)(F)F)nc(S(C)(=O)=O)n2)cc1OC 26.6%, COc1ccc(NC(=O)/C(Cl)=C(/Cl)S(=O)Cc2ccc(C)cc2)cn1 (stereo not given) 96.3%, Cc1nnnn1/C(=C\c1ccccc1)C(=O)OCC(=O)N1CC2(C)CC1CC(C)(C)C2 (stereo not given) 38.6%, Cc1ccccc1C(CC(=O)c1cccs1)C(C#N)C#N (stereo not given) 22.1%, Cc1ccc(-c2c3c(=O)n(C)c(=O)n(C)c3cn2-n2cnnc2)cc1 22.5%, COc1ccc(/C(O)=C2\C(=O)C(=O)N(Cc3ccco3)C2c2ccc(OC)cc2OC)cc1 (stereo not given) 28.9%

inhibition, inactive:
Cc1cccc(-c2ncc(CN3CCC(CO)(CCCc4ccccc4)CC3)cn2)c1 12.2%, NS(=O)(=O)c1ccc(NC(=O)COC(=O)C2(c3ccc(F)cc3)CCCC2)cc1 -6.25%, Cc1ccn2cc(-c3nonc3C)cc2c1 -1.69%, CCC(C(=O)Nc1c(C)cccc1C)n1c(-c2cc(C)cs2)nc2ccccc21 (stereo not given) -1.93%, COc1ccc(C(=O)CCC(=O)Nc2cccnc2)c(OC)c1 -5.28%, CCn1cc(C(=O)N2CC(C)CC(C)C2)c(=O)c2cc(S(=O)(=O)N3CCCC3)ccc21 (stereo not given) -1.5%, CC(=O)Nc1ccc(NC(=O)c2ccc3c(c2)C(=O)N(c2ccccc2C)C3=O)cc1 6.37%, O=C(COc1nsnc1N1CCOCC1)Nc1ccccc1Cl 0.63%, Cc1c(CCOC(=O)c2cc([N+](=O)[O-])ccc2Cl)sc[n+]1CCCCS(=O)(=O)[O-] 7.78%, CC1Cc2[nH][nH]c(=O)c2C(C2CCCC2)O1 (stereo not given) 8.22%, COc1ccccc1NC(=O)COC(=O)Cc1ccc(S(=O)(=O)N2CCCCC2)s1 0.2%, O=C(O)c1cnn2c(C(F)(F)F)cc(-c3ccccc3)nc12 6.31%, CC[C@]12c3[nH]c4cc(CCC(=O)N(C)C)ccc4c3CCN1C(=O)[C@@H](CC(=O)NCCCN(C)C)C[C@@H]2C(=O)N1CCN(C(=O)c2ccco2)CC1 -4.19%, COc1ccc(NC(=O)C2=C(C)NC(=O)NC2c2ccccc2[N+](=O)[O-])cc1 (stereo not given) -1.09%, CN(C)CCOC(=O)C(c1ccccc1)C1(O)CCCC1 (stereo not given) -6.36%, Cc1ccc2c(c1)N(CC(=O)N1CCCc3ccccc31)C(=O)C(C)O2 (stereo not given) 5.29%, COc1ccccc1CNS(=O)(=O)c1cc(C(=O)NCc2ccccn2)c(Cl)cc1Cl 2.36%, CCN1CCN(C(=O)Cn2nc(C)n3c(cc4c(OC)cccc43)c2=O)CC1 0.48%, Cc1ccn2c(=O)nc(SCC(=O)NCc3ccc4c(c3)OCO4)nc2c1 -8.67%, COC(C[C@@H](O)[C@H](C)[C@H](O)COCc1ccccc1)OC -4.38%, COC(C[C@H](O)CC(=O)[C@@H](C)OCc1ccccc1)OC 2.47%, CC[C@H](C)C(=O)N[C@H]1CCCN1C(=O)/C=C/c1ccccc1 1.82%, COC(=O)c1ccc2nc(-c3ccc(C)cc3)c(Cc3ccc(OC)cc3C)n2c1 0.21%, COC(=O)C[C@H]1C[C@@H]2c3cc(NC(=O)Nc4ccccc4)ccc3O[C@@H]2[C@@H](CO)O1 3.8%, NC[C@H](Cc1ccccc1)NCCc1cc(C(F)(F)F)cc(C(F)(F)F)c1 5.8%, CC(=O)c1c(C)n(-c2ccc(N(C)C)cc2)c2ccc(OCC(N)=O)cc12 -5.31%, COc1ccc(-c2cnc3c(c2)C(=O)N([C@H](C)CO)C[C@@H](C)[C@H](CN(C)Cc2ccccc2)O3)cc1 4.36%, CC1CCN(C(=O)CCc2nnc3ccc(NCc4ccco4)nn23)CC1 7.83%, O=C1c2cccnc2C(Nc2ccc(S(=O)(=O)N3CCCCCC3)cc2)N1Cc1ccccc1 (stereo not given) -3.06%, O=[N+]([O-])c1ccc(S(=O)(=O)Nc2cccc(-c3ccc(N4CCCC4)nn3)c2)cc1 -6.73%, COc1ccc(C2OC(=O)CC2C(=O)NC(C)C)cc1 (stereo not given) -1.02%, c1cc(-c2ccc3[nH]ccc3c2)n2ccnc2c1 0.38%, CN(Cc1ccccc1)S(=O)(=O)c1nnc(NC(=O)c2ccccc2F)s1 -11.4%, O=C(NCc1ccco1)c1cnn2c(C(F)(F)F)cc(-c3ccco3)nc12 3.22%, CC1CCCN(CC(=O)Nc2cc(Cl)ccc2Oc2ccccc2)C1 (stereo not given) -6.16%, Cc1noc(C)c1NC(=O)Nc1ccc2c(c1)C(=O)N([C@H](C)CO)C[C@H](C)[C@@H](CN(C)S(=O)(=O)c1cn(C)cn1)O2 3.26%, COc1cc(SC)ccc1C(=O)Nc1nc(C)cs1 -0.45%, CC(=O)c1ccc(N2CCN(S(=O)(=O)c3c(C)[nH]c(=O)[nH]c3=O)CC2)cc1 1.36%, Cn1c(SCC(=O)NC2CCCCC2)nnc1-c1cc2ccccc2o1 -2.37%, COc1ccc(C(=O)C(OP(=O)(OC)OC)c2ccccc2OC)cc1 (stereo not given) 0.08%, Cc1ccc(OCC(=O)c2cc(C)n(Cc3ccco3)c2C)c([N+](=O)[O-])n1 4.39%, CCc1cccc(NC(=O)CCCN2C(=O)C(c3ccccc3)Oc3cccnc32)c1 (stereo not given) -1.01%, COc1ccccc1/C=C/C(=O)NC1CC2CCC1C2 (stereo not given) -5.4%, O=C(Cn1nnc(N2CCCCC2)n1)c1ccc(Cl)c(Cl)c1 -2.6%, CCN(C(=O)CSc1nnnn1-c1ccccc1OC)C1CCS(=O)(=O)C1 (stereo not given) 0.5%, CCN1C(=O)/C(=C2\SC(N3CCCCC3)=NC2=O)c2ccccc21 -2.55%, O=C(Cn1cc(C(=O)C2CC2)c2ccccc21)Nc1ccccc1Cl -0.4%, Cc1ccc(-n2c(SCC(=O)Nc3ncc(Cl)cc3Cl)nc3ccccc32)cc1 -7.45%, CCCCn1c(N)c(N(CCOC)C(=O)c2cccc(S(=O)(=O)N(C)c3ccccc3)c2)c(=O)[nH]c1=O -4.97%, CC(C)Cc1nn2c(=O)cc(O)nc2s1 4.21%, Cc1ccc(-c2ccc(CN3C(C(C)C)C(=O)N(Cc4cn(CCC5OCCCO5)nn4)CCS3(=O)=O)cc2)cc1 (stereo not given) -3.62%, O=C(C(Cc1ccccc1)n1cccc1)N1CCN(C2CCCCC2)CC1 (stereo not given) 5.03%, COc1ccccc1NC(=O)CSc1nnc(Cn2nnc(-c3ccccc3)n2)n1-c1ccccc1 7.76%, CCc1ccc(N(CC(=O)NCc2cccnc2)S(=O)(=O)c2ccccc2)cc1 8.86%, Cc1ccc(C(c2sc3nc(C)nn3c2O)N2CCN(c3ccc(F)cc3)CC2)cc1 (stereo not given) -0.55%, O=C1CCCC(O)=C1N=Nc1ccc2ncsc2c1 -5.19%, CCN(CC)c1ccc(NC(=O)c2ccc(Cl)nc2)cc1 -1.77%, COc1ccc(C2OC(CCc3ccccc3)Cc3[nH]c(=S)[nH]c(=O)c32)cc1 (stereo not given) -6.49%, OCc1ccc(-c2ccccc2)c(-c2ccccc2)c1 -5.6%, CCOc1ccc(NC(=O)C(C)N2C(=O)c3ccccc3C2=O)cc1 (stereo not given) -3.97%, CC(C)CN1CCC1(C)C(=O)Nc1ccc(OC(F)F)cc1 (stereo not given) -1.42%, CC(=O)Nc1ccc(C(=O)/C=C/c2ccc[nH]2)cc1 11.6%, CCC(=O)Nc1ccc(C(=O)CSc2nnc(CNc3ccc(Cl)cc3)o2)cc1OC -15.2%, O=C(CCNS(=O)(=O)c1ccccc1C(F)(F)F)Nc1ccncc1 3.18%, C[C@H](NC(=O)C1CC(=O)N(c2ccc3c(c2)OCO3)C1)C(=O)NCc1ccco1 (stereo not given in full) 10.8%, CC(C)c1ccccc1OCC(O)CN(CC(O)COc1cccc2ccccc12)C(C)C (stereo not given) 8.09%, CCOc1ccccc1NC(=O)CCc1nnc2ccc(NCc3ccco3)nn12 16.7%, N#Cc1ccc(-c2nc3c(Cl)cc(C(F)(F)F)cn3c2Cc2ccccc2C(F)(F)F)cc1 0.66%, Cc1cn(C2C=CC(CO)O2)c(=O)[nH]c1=O (stereo not given) 6.6%, CCCCc1cc2c(s1)CCCC/C2=N/O -9.56%, CCOC(=O)CCC(=O)OCC(=O)NC(C)C1CC2CCC1C2 (stereo not given) -2.3%, CCNC(=O)CC1C(=O)N(c2ccc(OC)cc2)C(=S)N1CCc1ccncc1 (stereo not given) 2.72%, Cc1ccc(Cc2c(-c3ccccc3)nc3ccc(Cl)cn23)cc1 -3.87%, O=C(CC(=O)c1cccnc1)c1ccccc1 -23.9%, Cc1cccc(C)c1NC(=O)CN1C(=O)C(C)Oc2ccccc21 (stereo not given) -5.51%, COC(=O)[C@@H](NC(=O)Nc1cc(Cl)ccc1C)C(C)C 15.4%, CCOC(=O)c1sc(N)c(C#N)c1COC(=O)C1=COCCO1 -2.21%, CC1Cc2ccccc2N1CC(=O)Nc1ccc2c(c1)OC(F)(F)O2 (stereo not given) -17.3%, Nn1c(SCC(=O)NC2CCCc3ccccc32)nnc1C1CC1 (stereo not given) 10.4%, COc1cc(/C=C/CO)cc(OC)c1O[C@@H]1O[C@H](CO)[C@@H](O)[C@H](O)[C@H]1O -1.15%, COc1ccc(CN(C)Cc2nc3cc(OC)c(OC)cc3c(=O)[nH]2)c(OC)c1 3.55%, NC(=O)C1CCN(C(=O)CC2C(=O)NCCN2Cc2cccc(Oc3ccccc3)c2)CC1 (stereo not given) 4.81%, CCN(CC(=O)Nc1c(F)cccc1F)C(=O)c1ccc(-c2ccc(C(C)=O)cc2)o1 -6.21%
